Results: the supplement of paper PMC11732987, “Enantioselective OTUD7B fragment discovery through chemoproteomics screening and high-throughput optimisation” (Communications Chemistry, 2025)

Experiments:
Assay in all cases: log2 ratio of Biotin-Ahx-Ub-VS probe labelling (fragment/DMSO); higher = less target engagement (more negative = stronger competition), active = hit call of the paper (q ≤ 0.05, log2 ratio ≤ -1)
Details in all cases: compound concentration: 200 uM; treatment time: 3 h
USP34 = USP34 (UniProt Q70CQ2)
In short: (§1)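 Labelling with Biotin-Ahx-Ub-VS (0.5 µM final, 1 h) followed a 3 h triplicate treatment of HEK293T lysate (495 µg per sample, Tris/CHAPS/IGEPAL buffer with protease inhibitors) with fragment at 200 µM or vehicle. Labelled DUBs were NeutrAvidin-enriched, digested with LysC and trypsin, and run by diaPASEF LC-MS/MS. The values, average log2 fragment/vehicle ratios by unpaired t-test, come from global-median-normalised Spectronaut label-free quantities. Proteins with ≥2 unique peptides were used.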

USP36 = molecular target: T1, USP36 (UniProt Q9P275)
T1 sequence (whole entry): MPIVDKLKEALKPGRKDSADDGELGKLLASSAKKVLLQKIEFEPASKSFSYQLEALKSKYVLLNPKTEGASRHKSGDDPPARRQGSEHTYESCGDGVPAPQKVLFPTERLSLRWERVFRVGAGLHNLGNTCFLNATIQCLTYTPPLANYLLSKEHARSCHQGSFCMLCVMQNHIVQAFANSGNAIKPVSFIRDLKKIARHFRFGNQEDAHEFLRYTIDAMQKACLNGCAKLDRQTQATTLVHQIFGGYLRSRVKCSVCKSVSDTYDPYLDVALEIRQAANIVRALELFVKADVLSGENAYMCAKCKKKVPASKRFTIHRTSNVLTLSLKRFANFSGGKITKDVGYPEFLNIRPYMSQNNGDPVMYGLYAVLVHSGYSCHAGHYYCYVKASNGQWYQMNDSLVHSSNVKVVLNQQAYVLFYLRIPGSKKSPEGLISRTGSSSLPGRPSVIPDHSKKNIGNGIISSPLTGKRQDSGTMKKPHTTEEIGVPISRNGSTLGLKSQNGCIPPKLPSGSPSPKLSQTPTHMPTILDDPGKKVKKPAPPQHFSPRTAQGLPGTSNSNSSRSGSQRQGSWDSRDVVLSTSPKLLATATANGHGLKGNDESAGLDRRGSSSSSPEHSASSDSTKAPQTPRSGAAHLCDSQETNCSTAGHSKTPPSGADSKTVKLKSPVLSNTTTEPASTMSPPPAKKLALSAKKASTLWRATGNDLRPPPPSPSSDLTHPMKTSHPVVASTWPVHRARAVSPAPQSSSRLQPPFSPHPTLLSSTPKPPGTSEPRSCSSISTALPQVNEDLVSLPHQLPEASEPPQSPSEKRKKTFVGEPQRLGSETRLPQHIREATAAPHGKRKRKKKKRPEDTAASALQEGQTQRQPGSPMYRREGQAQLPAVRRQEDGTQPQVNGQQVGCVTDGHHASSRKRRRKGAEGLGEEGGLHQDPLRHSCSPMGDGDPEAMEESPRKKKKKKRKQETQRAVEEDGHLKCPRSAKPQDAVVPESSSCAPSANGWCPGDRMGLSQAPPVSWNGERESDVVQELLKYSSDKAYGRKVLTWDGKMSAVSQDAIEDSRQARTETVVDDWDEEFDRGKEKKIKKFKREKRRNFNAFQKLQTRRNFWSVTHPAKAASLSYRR
In short: as §1

USP38 = molecular target: T2, USP38 (UniProt Q8NB14)
T2 sequence (whole entry): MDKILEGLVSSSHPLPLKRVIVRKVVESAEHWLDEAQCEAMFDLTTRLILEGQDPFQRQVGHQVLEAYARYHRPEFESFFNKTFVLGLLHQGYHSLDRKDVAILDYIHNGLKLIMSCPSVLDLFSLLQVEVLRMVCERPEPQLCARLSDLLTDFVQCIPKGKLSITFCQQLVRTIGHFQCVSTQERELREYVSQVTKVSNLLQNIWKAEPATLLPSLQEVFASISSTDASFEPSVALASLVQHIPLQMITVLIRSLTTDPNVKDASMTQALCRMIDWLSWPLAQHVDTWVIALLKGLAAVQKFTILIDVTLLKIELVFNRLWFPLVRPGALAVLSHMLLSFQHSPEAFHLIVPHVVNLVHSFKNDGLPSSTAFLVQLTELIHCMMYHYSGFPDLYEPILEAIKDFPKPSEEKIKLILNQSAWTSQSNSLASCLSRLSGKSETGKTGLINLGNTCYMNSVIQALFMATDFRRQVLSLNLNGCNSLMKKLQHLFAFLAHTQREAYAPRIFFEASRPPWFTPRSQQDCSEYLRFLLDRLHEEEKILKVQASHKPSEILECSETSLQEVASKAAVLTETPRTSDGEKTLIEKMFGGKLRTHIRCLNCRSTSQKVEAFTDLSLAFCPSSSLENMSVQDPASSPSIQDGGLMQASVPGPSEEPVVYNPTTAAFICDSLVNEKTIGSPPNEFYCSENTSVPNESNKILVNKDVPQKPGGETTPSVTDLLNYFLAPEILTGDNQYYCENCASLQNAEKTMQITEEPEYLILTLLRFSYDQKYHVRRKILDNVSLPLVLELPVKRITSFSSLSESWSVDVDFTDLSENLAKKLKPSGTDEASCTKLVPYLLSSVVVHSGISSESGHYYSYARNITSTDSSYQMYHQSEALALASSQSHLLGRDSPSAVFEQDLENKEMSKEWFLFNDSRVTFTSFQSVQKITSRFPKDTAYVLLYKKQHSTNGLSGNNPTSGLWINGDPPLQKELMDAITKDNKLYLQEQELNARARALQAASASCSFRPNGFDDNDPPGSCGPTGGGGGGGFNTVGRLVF
In short: as §1

USP39 = molecular target: T3, USP39 (UniProt Q53GS9)
T3 sequence (whole entry): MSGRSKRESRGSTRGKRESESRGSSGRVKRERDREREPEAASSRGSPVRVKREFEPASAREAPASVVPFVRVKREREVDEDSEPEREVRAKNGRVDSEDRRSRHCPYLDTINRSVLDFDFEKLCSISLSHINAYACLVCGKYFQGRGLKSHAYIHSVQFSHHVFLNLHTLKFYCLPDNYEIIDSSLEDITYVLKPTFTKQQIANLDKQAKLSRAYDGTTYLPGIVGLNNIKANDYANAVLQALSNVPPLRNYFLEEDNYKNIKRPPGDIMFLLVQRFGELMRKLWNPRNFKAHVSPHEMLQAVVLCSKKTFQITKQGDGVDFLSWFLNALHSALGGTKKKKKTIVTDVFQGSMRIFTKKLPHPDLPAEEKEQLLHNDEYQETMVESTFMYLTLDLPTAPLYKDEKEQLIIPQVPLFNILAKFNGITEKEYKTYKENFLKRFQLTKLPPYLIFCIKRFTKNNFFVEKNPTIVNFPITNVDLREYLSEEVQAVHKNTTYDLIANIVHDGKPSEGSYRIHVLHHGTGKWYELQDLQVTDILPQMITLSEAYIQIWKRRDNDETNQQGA
In short: as §1

USP4 = molecular target: T4, USP4 (UniProt Q13107)
T4 sequence (whole entry): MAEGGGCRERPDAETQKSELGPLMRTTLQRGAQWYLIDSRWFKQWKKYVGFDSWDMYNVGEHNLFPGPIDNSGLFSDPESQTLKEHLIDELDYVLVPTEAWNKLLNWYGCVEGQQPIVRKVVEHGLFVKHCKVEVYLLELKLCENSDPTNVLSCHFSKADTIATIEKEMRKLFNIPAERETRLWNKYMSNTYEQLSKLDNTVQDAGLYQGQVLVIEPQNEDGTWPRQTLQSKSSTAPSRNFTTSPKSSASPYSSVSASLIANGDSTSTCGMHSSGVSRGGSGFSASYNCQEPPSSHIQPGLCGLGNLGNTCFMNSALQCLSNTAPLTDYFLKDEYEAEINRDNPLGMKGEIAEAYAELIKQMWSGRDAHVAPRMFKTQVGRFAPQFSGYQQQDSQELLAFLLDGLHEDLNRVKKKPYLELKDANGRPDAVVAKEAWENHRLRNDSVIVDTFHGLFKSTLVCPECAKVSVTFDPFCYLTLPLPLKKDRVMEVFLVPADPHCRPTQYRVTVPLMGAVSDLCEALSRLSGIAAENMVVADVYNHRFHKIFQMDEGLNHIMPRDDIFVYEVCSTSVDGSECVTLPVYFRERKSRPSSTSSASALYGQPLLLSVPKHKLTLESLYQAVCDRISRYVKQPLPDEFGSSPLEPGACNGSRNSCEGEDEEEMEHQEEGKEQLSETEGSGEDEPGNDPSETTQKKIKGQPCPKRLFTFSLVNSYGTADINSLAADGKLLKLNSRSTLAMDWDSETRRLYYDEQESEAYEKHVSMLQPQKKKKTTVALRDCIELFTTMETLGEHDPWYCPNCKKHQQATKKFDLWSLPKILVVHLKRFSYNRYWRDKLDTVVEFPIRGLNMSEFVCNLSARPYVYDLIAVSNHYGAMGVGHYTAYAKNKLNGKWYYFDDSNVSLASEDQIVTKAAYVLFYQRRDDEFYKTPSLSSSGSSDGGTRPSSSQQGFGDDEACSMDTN
In short: as §1

Measured: log2 ratio of Biotin-Ahx-Ub-VS probe labelling

Sequence of USP34 (Q70CQ2 whole entry, the tested form may be a part): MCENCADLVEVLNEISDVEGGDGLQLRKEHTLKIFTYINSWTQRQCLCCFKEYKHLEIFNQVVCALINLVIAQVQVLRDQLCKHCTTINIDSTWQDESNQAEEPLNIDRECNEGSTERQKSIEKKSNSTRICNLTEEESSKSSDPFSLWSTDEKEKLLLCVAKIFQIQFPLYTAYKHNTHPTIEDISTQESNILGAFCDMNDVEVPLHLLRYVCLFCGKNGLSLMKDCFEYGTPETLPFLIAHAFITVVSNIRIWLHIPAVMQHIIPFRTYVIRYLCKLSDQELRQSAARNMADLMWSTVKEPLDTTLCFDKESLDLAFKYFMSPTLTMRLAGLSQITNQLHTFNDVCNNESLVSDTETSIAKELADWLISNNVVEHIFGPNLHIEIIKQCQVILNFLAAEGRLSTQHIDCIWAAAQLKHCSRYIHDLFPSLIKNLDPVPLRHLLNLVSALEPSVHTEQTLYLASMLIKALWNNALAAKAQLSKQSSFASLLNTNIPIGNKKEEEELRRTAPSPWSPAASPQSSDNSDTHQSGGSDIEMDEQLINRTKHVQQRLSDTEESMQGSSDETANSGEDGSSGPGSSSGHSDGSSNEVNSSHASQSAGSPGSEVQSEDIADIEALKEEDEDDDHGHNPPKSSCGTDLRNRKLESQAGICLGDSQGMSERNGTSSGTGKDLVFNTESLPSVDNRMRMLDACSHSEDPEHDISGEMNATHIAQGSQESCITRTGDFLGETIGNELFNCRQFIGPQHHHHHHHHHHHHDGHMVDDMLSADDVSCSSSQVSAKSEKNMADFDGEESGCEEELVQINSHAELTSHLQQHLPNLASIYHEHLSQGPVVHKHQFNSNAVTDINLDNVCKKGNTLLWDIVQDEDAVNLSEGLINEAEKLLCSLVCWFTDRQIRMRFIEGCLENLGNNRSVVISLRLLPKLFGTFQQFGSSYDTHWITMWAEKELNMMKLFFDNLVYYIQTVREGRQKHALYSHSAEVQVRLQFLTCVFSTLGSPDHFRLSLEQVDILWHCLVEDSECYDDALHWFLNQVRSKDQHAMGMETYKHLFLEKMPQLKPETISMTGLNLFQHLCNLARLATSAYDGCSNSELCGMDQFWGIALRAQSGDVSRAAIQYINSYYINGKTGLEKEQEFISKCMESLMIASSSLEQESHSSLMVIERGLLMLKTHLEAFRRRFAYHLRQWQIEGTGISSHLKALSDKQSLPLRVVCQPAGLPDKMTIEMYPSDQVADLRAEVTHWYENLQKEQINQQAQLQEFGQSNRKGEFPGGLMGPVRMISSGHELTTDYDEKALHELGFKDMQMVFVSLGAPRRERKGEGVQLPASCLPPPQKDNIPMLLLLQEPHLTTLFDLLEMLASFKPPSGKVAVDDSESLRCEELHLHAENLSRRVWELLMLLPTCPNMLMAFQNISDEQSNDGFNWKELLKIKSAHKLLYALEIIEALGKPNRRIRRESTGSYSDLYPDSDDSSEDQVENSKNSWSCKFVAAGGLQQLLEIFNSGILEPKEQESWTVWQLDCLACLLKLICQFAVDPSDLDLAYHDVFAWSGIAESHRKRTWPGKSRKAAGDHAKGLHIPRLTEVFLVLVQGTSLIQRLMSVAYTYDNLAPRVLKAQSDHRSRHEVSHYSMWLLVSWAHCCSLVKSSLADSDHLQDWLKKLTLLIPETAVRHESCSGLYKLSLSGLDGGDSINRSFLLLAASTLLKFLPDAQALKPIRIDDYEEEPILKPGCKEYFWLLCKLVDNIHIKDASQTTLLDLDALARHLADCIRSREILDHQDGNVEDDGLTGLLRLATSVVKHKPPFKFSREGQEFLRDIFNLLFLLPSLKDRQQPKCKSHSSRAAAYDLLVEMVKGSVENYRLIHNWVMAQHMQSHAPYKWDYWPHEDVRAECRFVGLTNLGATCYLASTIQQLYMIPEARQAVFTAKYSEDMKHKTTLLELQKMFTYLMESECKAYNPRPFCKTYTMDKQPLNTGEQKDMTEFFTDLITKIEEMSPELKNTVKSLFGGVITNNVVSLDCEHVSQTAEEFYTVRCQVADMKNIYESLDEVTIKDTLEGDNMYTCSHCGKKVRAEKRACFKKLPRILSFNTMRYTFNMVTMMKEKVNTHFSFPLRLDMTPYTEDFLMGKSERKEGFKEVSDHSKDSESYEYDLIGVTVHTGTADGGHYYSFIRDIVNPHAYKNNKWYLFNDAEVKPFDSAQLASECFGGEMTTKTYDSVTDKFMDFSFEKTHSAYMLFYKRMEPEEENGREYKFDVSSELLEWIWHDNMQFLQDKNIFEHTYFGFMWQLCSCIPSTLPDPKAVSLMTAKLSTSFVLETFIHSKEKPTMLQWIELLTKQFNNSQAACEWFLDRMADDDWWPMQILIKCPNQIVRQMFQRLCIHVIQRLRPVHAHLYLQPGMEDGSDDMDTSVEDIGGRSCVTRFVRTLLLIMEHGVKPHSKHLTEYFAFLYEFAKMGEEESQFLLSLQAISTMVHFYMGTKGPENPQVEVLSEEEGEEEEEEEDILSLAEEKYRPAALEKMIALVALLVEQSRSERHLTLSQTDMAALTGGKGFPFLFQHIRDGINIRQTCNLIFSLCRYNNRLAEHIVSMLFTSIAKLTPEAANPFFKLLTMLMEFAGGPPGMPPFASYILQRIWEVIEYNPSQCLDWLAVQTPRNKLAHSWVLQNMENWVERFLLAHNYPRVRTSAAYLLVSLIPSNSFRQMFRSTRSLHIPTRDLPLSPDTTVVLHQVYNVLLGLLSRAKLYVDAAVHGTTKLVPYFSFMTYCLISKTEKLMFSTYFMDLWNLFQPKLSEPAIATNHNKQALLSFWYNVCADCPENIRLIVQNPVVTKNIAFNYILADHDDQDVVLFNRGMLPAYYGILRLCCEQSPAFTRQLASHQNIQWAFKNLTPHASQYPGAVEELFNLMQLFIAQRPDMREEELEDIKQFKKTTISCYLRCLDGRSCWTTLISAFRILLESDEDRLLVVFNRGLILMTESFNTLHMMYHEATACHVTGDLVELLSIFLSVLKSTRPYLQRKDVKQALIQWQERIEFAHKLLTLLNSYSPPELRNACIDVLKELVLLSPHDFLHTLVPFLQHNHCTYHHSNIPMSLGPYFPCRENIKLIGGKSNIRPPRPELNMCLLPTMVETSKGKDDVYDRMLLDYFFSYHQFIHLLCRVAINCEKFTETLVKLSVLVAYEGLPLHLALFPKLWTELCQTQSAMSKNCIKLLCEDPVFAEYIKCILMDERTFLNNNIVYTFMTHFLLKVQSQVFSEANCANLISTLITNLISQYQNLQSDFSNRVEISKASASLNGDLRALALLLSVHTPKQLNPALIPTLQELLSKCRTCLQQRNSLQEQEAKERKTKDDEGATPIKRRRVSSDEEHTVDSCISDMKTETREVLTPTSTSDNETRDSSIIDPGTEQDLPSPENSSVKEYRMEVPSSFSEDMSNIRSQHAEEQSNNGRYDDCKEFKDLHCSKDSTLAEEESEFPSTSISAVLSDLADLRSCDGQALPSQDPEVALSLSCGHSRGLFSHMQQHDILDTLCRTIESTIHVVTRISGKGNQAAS

Cl.O=C(CCl)NCc1ccnc(Oc2ccccc2F)c1
inactive: USP34 -0.267 | USP36 0.0203 | USP38 -0.00457 | USP39 0.295 | USP4 -0.0201
